CYP2C9 activ: CYP2C9 (human) activation; recombinant CYP2C9, luciferin-H conversion, luminescence; hits give high values; factor 1 = untreated enzyme, 0 = blocked; activation factor at 5 µM; 96,000 compounds, 1.4% hits;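 active means activation factor of 2 or more for CYP2C9 at a 5 µM dose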;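 further: 0 = sulfaphenazole-blocked wells and 1 = vehicle-only wells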
CYP2C9 inh: human CYP2C9 inhibition; P11712; CYP2C9 Supersomes, luciferin-H conversion, luminescence; inhibition, % at 5 µM; 96,000 compounds, 20% hits;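 active means blocking of liver enzyme CYP2C9 beyond about 50% at 5 µM, limit read from the data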
PLAP act: activates human placental alkaline phosphatase; P05187; purified PLAP enzyme, luminescent substrate read-out; hits give high values; activation fold at 20 µM; 96,000 compounds, 1.2% hits; AID 696; in the data active means activation fold above about 2
Target sequence (P05187 whole entry, looked up): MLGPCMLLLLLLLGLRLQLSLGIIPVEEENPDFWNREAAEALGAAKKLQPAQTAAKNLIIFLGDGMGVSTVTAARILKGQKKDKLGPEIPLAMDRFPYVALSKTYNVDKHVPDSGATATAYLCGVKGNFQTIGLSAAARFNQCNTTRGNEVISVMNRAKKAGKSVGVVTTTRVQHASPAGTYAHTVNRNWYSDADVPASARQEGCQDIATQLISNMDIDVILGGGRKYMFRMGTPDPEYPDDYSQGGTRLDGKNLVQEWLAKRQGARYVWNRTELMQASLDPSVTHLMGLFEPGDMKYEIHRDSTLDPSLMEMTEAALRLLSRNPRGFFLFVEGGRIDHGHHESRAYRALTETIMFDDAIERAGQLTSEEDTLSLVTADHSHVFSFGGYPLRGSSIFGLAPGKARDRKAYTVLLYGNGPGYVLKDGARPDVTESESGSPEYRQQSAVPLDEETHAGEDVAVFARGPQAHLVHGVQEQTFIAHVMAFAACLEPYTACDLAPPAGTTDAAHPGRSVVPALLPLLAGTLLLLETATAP
CYP2C19 activ: cytochrome P450 2C19 (human) activation. AID 1025. recombinant CYP2C19, luciferin-H EGE luminescence; hits give high values; 0 = fully inhibited enzyme, 1 = untreated enzyme. 96,000 tested, under 10 active. activation factor at 5 µM. P33261;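 active means activation factor of at least 2 at 5 µM in the primary screen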;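 further: 0 = wells with 2.5 mM tranylcypromine and 1 = vehicle-only wells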
CYP2C19 inhib: inhibitors of human CYP2C19. P33261. CYP2C19 Supersomes, luciferin-H EGE luminescence, 30 min. inhibition, % at 5 µM. 96,000 compounds, 21% hits. AID 778;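 active means CYP2C19 inhibition above a set limit at 5 µM in the primary screen, cut at about 50% in these data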;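 further: plate controls were negative control wells for no effect and 2.5 mM tranylcypromine positive control for full effect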
Numbers without * were called inactive. Hits are enriched below; roughly 31% of the tested compounds scored in any of these assays.

SMILES	CYP2C9 activ	CYP2C9 inh	PLAP act	CYP2C19 activ	CYP2C19 inhib
O=C(NCCCn1ccnc1)c1ccc2c(c1)OCCO2	0.4	58.4*	1	0	96.6*
CCOC(=O)c1c(NC(=O)c2cccs2)sc2c1CCCC2	1	0.5	0.9	1	3.3
COc1ccc(CCNC(=O)CN(c2ccccc2OC)S(C)(=O)=O)cc1	0	96.6*	1	0.1	92.9*
Cc1ccc2c(c1)c1c3n2CC(=C2C(=O)OC(C)(C)OC2=O)NC3CCC1 (stereo not given)	0.2	81.0*	1.4	0.6	40.3
CCn1cc([N+](=O)[O-])c(C(=O)N2CCCC2)n1	0.6	41.0	0.9	0.4	55.6*
O=C(CCN1C(=O)c2ccccc2S1(=O)=O)Nc1ccc2c(c1)OCCO2	0.4	58.8*	1	0.5	47.5
O=C1CCCCC1C(Nc1ccc(Br)cc1)c1ccccc1 (stereo not given)	0.4	61.5*	1	0.5	49.4
CCCCSc1nc2c(cnn2-c2ccc(Cl)cc2)c(=O)[nH]1	0.7	28.6	1.2	1	1.2
CC(C)CNc1nnnc2c1sc1nc(N3CCOCC3)c3c(c12)CC(C)(C)SC3	0.2	80.6*	1.1	0.7	33.9
CCOC(=O)C1CCN(C(=O)COC(=O)COc2ccccc2OC)CC1	1.2	-21.7	1.3	1	4.9
O=C(CSc1nnc(-c2ccc3c(c2)OCCO3)o1)N1CCCC1	0.8	18.3	1.2	0.7	28.4
Cc1ccc2occ(/C=N/O)c(=O)c2c1	1	3.3	0.7	1	-1.3
Fc1ccc(C(c2nnnn2C2CCCC2)N2CCN(Cc3ccccc3)CC2)cc1 (stereo not given)	0.9	5.9	1.2	0.6	36.5
Cc1cccc(NC(=O)CN(C)S(=O)(=O)c2cccc3nsnc23)c1C	1.4	-38.0	0.8	0.4	60.0*
O=C(NC1CCCCC1)N1CCN(CCc2ccccc2)CC1	1	0.4	1.1	1	2.0
COc1cc(-c2nc(S(=O)(=O)c3ccccc3)c(N3CCOCC3)o2)cc(OC)c1OC	0.1	89.2*	0.9	0.5	54.7*
Cc1cc(C)nc(Sc2c(C)n[nH]c2C)n1	1.6	-57.0	1.8	1	0.4
CCOc1ccc(N/C(C)=C/C(=O)c2ccc(C)o2)cc1	0.8	20.6	0.9	0.5	52.0*
COC(=O)/C(=C/Nc1cccc2ccccc12)[N+](=O)[O-]	0.9	13.2	0.9	0.4	55.2*
COc1cccc(-c2nnc3sc(-c4ccco4)nn23)c1	1.1	-11.5	1.1	1	4.5
Cc1cc2c(cc1C)NC1(C(=O)Nc3ccccc31)C1=C(CC(C)(C)CC1=O)N2 (stereo not given)	1.2	-24.3	1.4	1.1	-11.2
Cc1ccc(F)cc1NC(=O)C1CCN(c2cnccn2)CC1	1	4.8	1	0.6	44.3
CCCCOC(=O)C1=C(C)Nc2nnnn2C1c1ccccc1Cl (stereo not given)	1.1	-7.0	0.8	1.1	-12.5
O=C(Nc1cccc(-c2cn3cccnc3n2)c1)c1ccco1	0.8	23.0	1	0.9	5.5
COC(=O)C1=CN(C2CC2)C=C(C(=O)OC)C1c1ccccc1OC	0.3	65.8*	1.9	0.3	70.0*
SMILES	CYP2C9 activ	CYP2C9 inh	PLAP act	CYP2C19 activ	CYP2C19 inhib
CCOC(=O)c1c(CN2CCN(CCO)CC2)n(C)c2cc(Br)c(OC)cc12	0.2	79.1*	1.5	0.9	8.8
CCOC(=O)c1[nH]c(C)c(/C=N/O)c1C	1.4	-39.2	1	0.9	9.9
O=C(NCCCc1ccccc1)c1cccs1	0.5	46.8	0.8	0.5	49.2
CC(=O)NCCc1ccc(S(=O)(=O)NC2OC(=O)c3ccccc32)cc1 (stereo not given)	1.1	-13.8	1	1.2	-19.0
N#C/C(C(=O)NCc1ccco1)=C1/SC(Cc2ccc(F)cc2)C(=O)N1c1ccccc1 (stereo not given)	1.2	-20.5	1.1	1.1	-7.9
O=C(c1ccccc1NS(=O)(=O)c1cccc([N+](=O)[O-])c1)N1CCOCC1	1	1.1	1	1	-1.0
CCOC(=O)c1sc(NC(=O)c2cc(-c3ccccc3C)nc3ccccc23)c(C#N)c1C	0.5	54.8*	1.7	1	4.0
COC(=O)c1sccc1NC(=O)c1ccc(Br)s1	1	-4.3	1.2	1	1.2
O=C(NC1=NCCS1)c1ccc(Cl)c(S(=O)(=O)N2CCCCC2)c1	0.6	36.3	1.6	0.6	43.3
CCC(=O)OCC(=O)c1c(N)n(Cc2ccccc2)c(=O)n(C)c1=O	0.6	42.3	1.2	0.3	66.0*
CC(=O)c1cc2c(cc1NS(=O)(=O)c1ccc(C)cc1)OCO2	1.1	-11.9	0.9	0.4	63.0*
O=[N+]([O-])c1ccc(N2N=C(c3ccco3)CC2c2ccccc2)cc1 (stereo not given)	0.2	78.1*	0.9	0.8	21.8
COc1ccccc1NC(=O)CSc1nc2ccccc2c(=O)n1CCNC(C)=O	0.5	49.0	1	0.7	33.3
Oc1ccc(N2CCN(C(c3cccnc3)c3nnnn3Cc3ccccc3)CC2)cc1 (stereo not given)	0.4	57.1*	1.4	0.5	52.2*
COc1cc(-c2ncc3ccccn23)cc(OC)c1OC	0.8	17.6	0.9	0.9	14.5
CCCNC(=O)C1CCN(S(=O)(=O)c2ccc(-c3nn[nH]n3)cc2)CC1	0.2	83.2*	1.1	0.6	41.3
COC(=O)c1ccc2c(c1O)C(=O)c1ccccc1C2=O	0.6	40.6	1	0.4	59.5*
COc1cccc(C2=CC(c3cc(OC)ccc3OC)n3nnnc3N2)c1 (stereo not given)	0.3	68.4*	0.9	0.6	35.3
CC(=O)Nc1ccc(-c2nnc(SCC(=O)NCc3ccco3)n2C)cc1	1.1	-6.7	1.1	1.2	-17.3
CCC1CC(CSc2ncn[nH]2)OC1=O (stereo not given)	0.9	12.6	1	0.9	5.5
COC(=O)CSc1nnc(-c2ccc(S(=O)(=O)NCc3ccccc3Cl)cc2)o1	0.7	34.1	0.9	1	3.5
CC(=Nc1ccc(C)c(C)c1)C1=C(O)CCC1=O	0.7	34.4	1	0.5	54.0*
COc1cc(OC)cc(C(=O)N[C@H](C(=O)Nc2ccccc2N2CCOCC2)C(C)C)c1	0.6	41.6	1.4	0.5	48.1
CN(C1CCCCC1)S(=O)(=O)c1ccc(S(=O)(=O)N2CCN(C(=O)c3ccccc3F)CC2)cc1	1	4.4	0.9	0.9	7.9
COc1cc2nc(SCC(=O)NCCc3ccccc3)n(Cc3ccco3)c(=O)c2cc1OC	0	95.9*	1.9	0.3	65.8*
NC(=O)c1cc(Cc2ccccc2)sc1NC(=O)c1ccco1	0.4	56.0*	0.9	0.8	17.0
CCOc1cc(C2C(C(=O)OC)=C(C)N=C3SC(C)C(=O)N32)ccc1OC(C)=O (stereo not given)	0.4	59.2*	1.2	0.4	63.8*
COCCCNC(CC(=O)Nc1ccc(OC)cc1OC)C(=O)O (stereo not given)	1.3	-25.4	1.2	1.2	-21.0
CCOC(=O)Cc1csc(NC(=O)c2ccc(Br)s2)n1	0	99.5*	1.3	0.2	77.7*
Cc1onc(-c2ccccc2)c1C(=O)Nc1c(C)n(C)n(-c2ccccc2)c1=O	1.1	-11.6	1	1.1	-8.0
